# High-throughput results from PubChem.
# TEAD-YAP inh = TEAD-YAP interaction inhibition. HEK-TIYL cells, TEAD-Gal4/YAP UAS-luciferase luminescence. inhibition, % at 9.12 µM. hit rate 1.4% among 640,000. AID 1259422; in the data active means inhibition above about 32%;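 further: 0% = median of test compound wells and 100% = reference inhibitor wells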
# FBW7 act = activators of human E3 ligase FBW7; Q969H0; AlphaScreen FBW7–phospho-cyclin E peptide binding, activator screen; normalized activity (activation), % at 26.1 µM; hit rate 0.13% among 650,000; in the data active means normalized activity above about 1.9%;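 further: purified mutant Fbw7 with reduced substrate affinity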
# Target sequence (Q969H0 whole entry, looked up): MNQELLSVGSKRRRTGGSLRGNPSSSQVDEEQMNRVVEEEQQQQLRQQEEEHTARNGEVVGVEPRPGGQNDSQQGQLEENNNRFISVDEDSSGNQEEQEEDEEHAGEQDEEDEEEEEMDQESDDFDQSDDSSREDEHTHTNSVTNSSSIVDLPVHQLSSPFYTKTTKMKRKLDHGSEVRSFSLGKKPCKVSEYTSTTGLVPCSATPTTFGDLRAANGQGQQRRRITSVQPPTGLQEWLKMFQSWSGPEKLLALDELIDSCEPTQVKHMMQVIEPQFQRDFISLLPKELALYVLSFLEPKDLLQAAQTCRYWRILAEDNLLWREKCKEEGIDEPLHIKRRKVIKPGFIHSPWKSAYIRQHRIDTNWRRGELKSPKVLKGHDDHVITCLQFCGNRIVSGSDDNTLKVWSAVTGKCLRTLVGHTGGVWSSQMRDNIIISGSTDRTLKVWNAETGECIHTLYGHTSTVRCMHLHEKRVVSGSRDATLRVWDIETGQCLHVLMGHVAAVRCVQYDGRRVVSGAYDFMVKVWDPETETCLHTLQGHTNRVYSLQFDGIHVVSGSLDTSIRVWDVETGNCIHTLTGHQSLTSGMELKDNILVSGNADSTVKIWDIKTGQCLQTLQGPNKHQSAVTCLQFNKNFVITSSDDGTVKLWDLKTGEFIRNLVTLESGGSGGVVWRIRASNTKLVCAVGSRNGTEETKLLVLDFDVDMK
# MITF inh = blocks human microphthalmia-associated transcription factor; AID 1259374; hit rate 0.91% among 650,000; O75030; inhibition, % at 2.6 µM; AlphaScreen MITF homodimerization, bead proximity signal; in the data active means inhibition above about 50%;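 further: 0% = vehicle wells with protein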
# GPR151 activ = activators of human GPR151. hit rate 1% among 650,000. PathHunter beta-arrestin GPR151 cells, luminescence. Q8TDV0. activation, % at 11.2 µM; in the data active means activation above about 4.9%;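 further: 0% = median of compound wells and 100% = cells with positive control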
# GPR151 conf act = confirmation of human GPR151 activators. GPR151 PathHunter beta-arrestin cells, luminescence, 90 min; % of EA-reagent control over plate median. AID 1508609. activation, % at 11.2 µM. shares compounds with GPR151 activ. 6,700 tested, under 10 active;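 active means mean percent activation across replicates above the confirmation screen cutoff of 4.91%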
# GPR119 ag = counter-screen for GPR151 activators: effect on human GPR119. shares compounds with GPR151 activ. GPR119 PathHunter beta-arrestin cells, luminescence, 90 min; 0 = compound-well median, 100 = enzyme-acceptor control. activation, % at 11.2 µM. hit rate 0.3% among 6,700;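 active means mean percent activation in the counterscreen above 29.09%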;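 further: counterscreen on off-target GPR119 to flag nonselective hits from the GPR151 activator screen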
# * = called active by the depositor; x = no result given; ! = repeats disagree. Hits are enriched below; roughly 3.5% of the tested compounds scored in any of these assays.
SMILES,TEAD-YAP inh,FBW7 act,MITF inh,GPR151 activ,GPR151 conf act,GPR119 ag
COc1ccccc1NC(=O)N1CCC(C(=O)c2ccc(F)cc2)CC1,1,0,-5,5.7*,2,6
Cc1ccccc1C(=O)Nc1sc2c(c1C(=O)O)CCC(C(C)(C)C)C2 (stereo not given),13,0,-7,0,x,x
CCC(Sc1nc2ccccc2o1)C(=O)Nc1ccccc1C#N (stereo not given),-42,0,3,-1,x,x
CN1CCN(CCOCCOc2c(Cl)cc(Cl)cc2Cl)CC1,10,0,44,-1,x,x
CCc1ccc(NC(=O)CSc2nc3ccccc3c(=O)n2CCc2ccc(OC)c(OC)c2)cc1,-1,0,-8,0,x,x
CN(C)c1cccc(Nc2nc(NCc3ccccc3)c3ncn(-c4ccsc4)c3n2)c1,-1,1,12,0,x,x
CC1CCCN(S(=O)(=O)c2cccs2)C1 (stereo not given),2,0,2,10*,0,8
CCOC(=O)c1c(Cl)nc2ccccc2c1Cl,-1,0,9,0,x,x
CCOc1cc(C(=O)O)cc(I)c1OCc1ccccc1,8,0,-1,9.2*,0,7
CCCOc1ccc(/C(O)=C2/C(=O)C(=O)N(CCCN(C)C)C2c2ccc(F)cc2)c(C)c1 (stereo not given),2,0,-4,5.3*,-1,0
CC(=O)c1cccc(NC(=O)Nc2nc(SC(C)(C)C)ns2)c1,2,0,12,2,x,x
O=C(CCCCC(=O)Nc1ccc(F)cc1F)Nc1ccc(F)cc1F,6,0,5,1,x,x
COc1ccc(C(c2sc3nc(C)nn3c2O)N2CCOCC2)cc1 (stereo not given),-2,0,7,0,x,x
COc1ccc(C2c3c(oc4ccc(F)cc4c3=O)C(=O)N2c2ccccn2)cc1 (stereo not given),8,0,6,1,x,x
Cc1nc2c(C(=O)NCc3ccc(F)cc3)c[nH]n2c(=O)c1Cl,-3,0,2,9.6*,0,5
CC1(C)CC(=O)C2=C(C1)N(c1ccc(Cl)cc1)C(N)=C(C#N)C2c1ccc(C(C)(C)C)s1 (stereo not given),8,0,12,-2,x,x
O=C1OC(c2cc([N+](=O)[O-])ccc2Cl)=N/C1=C\c1ccc(OCc2ccccc2)cc1,3,0,-5,0,x,x
COc1ccc2oc(=Nc3ccc(OC(F)(F)F)cc3)c(C(N)=O)cc2c1,0,0,12,0,x,x
CCC(C)NC(=S)N(CCN1CCOCC1)Cc1cc2cc(OC)ccc2[nH]c1=O (stereo not given),-7,0,-19,0,x,x
S=c1nc2c(n[nH]1)c1ccccc1n2CCc1ccccc1,4,0,7,6.5*,2,7
CC(C)CCN1CCNC(=O)C1CC(=O)N(Cc1nccn1C)C(C)C (stereo not given),5,0,5,5.8*,-1,-4
CC(C)CCn1c(=O)c2cccnc2n(Cc2cccc(F)c2)c1=O,-8,0,-8,12*,-1,-4
Cc1cc(N2CCN(c3ncccn3)CC2)nc2ccc(NC(=O)Cc3cccs3)cc12,13,0,-7,5.1*,1,-8
CCC1(CC)C(=O)N(CC(=O)OC)C(=O)N(C)C1=S,0,0,-4,2,x,x
CCCNc1nc(Nc2ccccc2)nc2c1ncn2-c1ccccc1,-6,0,-8,-1,x,x
SMILES,TEAD-YAP inh,FBW7 act,MITF inh,GPR151 activ,GPR151 conf act,GPR119 ag
CCC1CCCCN1C(=O)CCc1nnc(-c2cc(C)oc2C)o1 (stereo not given),-13,0,0,-1,x,x
CO[C@H]1C[C@H](O[C@H]2[C@H](C)[C@@H](OC3O[C@H](C)C[C@H](N(C)C)[C@H]3OC(C)=O)[C@@H](C)C[C@]3(CO3)C(=O)[C@H](C)[C@@H](OC(C)=O)[C@@H](C)[C@@H](C)OC(=O)[C@@H]2C)O[C@@H](C)[C@@H]1OC(C)=O (stereo not given in full),-3,0,11,6.3*!,1,-8
COc1ccccc1CN[C@H]1C[C@H]2C(=O)N[C@@H](CO)C(=O)N2C1,2,1,11,5.2*,1,15
O=S(=O)(N/N=C/c1cccc(Cl)c1)c1ccc(Cl)cc1,-9,0,15,5.2*,-2,-6
Cc1ccc2c(c1)cc(CN(CCc1ccccc1)C(=O)N1CCOCC1)c1nnnn12,3,0,22,5.2*,1,3
CCCCCNC(=O)c1c(O)c2c([nH]c1=O)CCCC2,-14,1,9,18*,1,3
O=C(COc1ccccc1)n1nc(NCc2ccccc2)nc1NCc1ccccc1,-3,0,4,8.8*,0,4
CCOC(=O)/C(C#N)=C/Nc1ccccc1NS(=O)(=O)c1ccc(C)c(C)c1,-3,0,2,5.5*,-1,-16
CCOC(=O)c1ccc(NC(=O)CC2S/C(=N/N=C3\CSC(=O)N3)NC2=O)cc1 (stereo not given),6,-2,25,-1,x,x
CCc1ccccc1NC(=O)c1ccc(N2CCCCCC2)c([N+](=O)[O-])c1,1,0,-9,-2,x,x
CN(C)CCN1C(=O)C(CC(=O)Nc2cccc([N+](=O)[O-])c2)SC1=Nc1ccccc1 (stereo not given),-13,0,6,5.2*,1,17
Cc1cccc(C2N(Cc3ccccc3)CCCN2Cc2ccccc2)n1,-6,0,4,5.4*,0,-4
COc1ccc(C(=O)c2sc3nc(C)cc(-c4cccs4)c3c2N)cc1OC,-5,0,-17,6.9*,-1,9
COc1ccc(C2C(C#N)=C(N)N(N(C)C)C3=C2C(=O)CCC3)cc1 (stereo not given),11,0,-4,2,x,x
COc1ccc2nc(Cl)c(C3CC(c4ccc(Cl)cc4)=NN3C(=O)CCCC(=O)O)cc2c1 (stereo not given),-3,0,7,0,x,x
CCN1CCN(CCCOc2ccccc2F)CC1,1,0,33,0,x,x
Cc1ccc(CS(=O)(=O)CCC(=O)NCCN(C)Cc2ccccc2)cc1,-3,0,14,7.7*,0,-1
COC(=O)C1=C(C)NC(=O)CC1c1cccc(Oc2ccccc2)c1 (stereo not given),11,0,10,8.3*,1,-5
O=C(CN1CCN(S(=O)(=O)c2ccc(Br)cc2)CC1)Nc1ccc(Cl)c(C(F)(F)F)c1,11,0,-5,5.8*,-1,-6
CCOC(=O)/C(N=Nc1sc(C(=O)OCC)c(C)c1C(=O)OCC)=C(\O)CCl,-5,0,3,6.7*,1,-3
CC[C@@H](Cn1nc(-c2cccs2)oc1=O)NC(=O)CCc1cc(OC)no1,-6,0,4,1,x,x
COc1cccc(-c2cc(C(=O)Nn3cnnc3)c3ccccc3n2)c1,11,0,0,5.1*,0,1
COc1ccc(Cc2nnc(SCC(=O)Nc3ccc(C)c([N+](=O)[O-])c3)o2)cc1,8,0,10,7.4*,0,-9
O=C1c2ccc([N+](=O)[O-])cc2C(=O)N1c1c[nH]c(=O)[nH]c1=O,9,-2,1,5.1*,0,1
